Assay results as given in PubChem BioAssay (NCATS).
Records with an inconclusive call do not appear. Active and inactive are the calls of the source. Calls follow the shape of the dose curve; as a rule, active = well fitted curve in the direction sought with a large enough effect; inconclusive = small, poorly fitted or top-dose-only effect, or another doubt; inactive = no such curve, though single readings can be large; an effect the other way counts as inactive or inconclusive.

Columns and labels:
[1] = Cell Viability - H-4-II-E (AID 543); details: H-4-II-E rat hepatoma viability; series mostly up to 92.2 µM;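 also: cells exposed to compound for 40 hours; % is scaled to controls: 0 for no effect and ±100 for the full control effect; nearly all actives have a fitted effect of over 35% in size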
In short: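 Luminescent ATP signal (CellTiter-Glo) served as the viability read-out, with cytotoxicity seen as a concentration-dependent ATP drop. Cells were treated for 40 hours in complete medium. AC50 values derive from Hill-equation modelling.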

[2] = Cell Viability - SH-SY5Y (AID 544); details: SH-SY5Y neuroblastoma cell viability; viability change, negative = cytotoxic: at 92.2 µM (top of the series);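 also: cells exposed to compound for 40 hours; nearly all actives have a fitted effect of over 55% in size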
In short: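 Luminescent ATP read-out (CellTiter-Glo) measures loss of viable SH-SY5Y neuroblastoma cells after 40 hr compound exposure at 37 °C. AC50 values derive from standard Hill modelling of qHTS concentration-response data.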

[3] = Cell Viability - Renal Proximal Tubule (AID 545); details: renal proximal tubule cells viability, primary cells of rat origin; series mostly up to 91.7 µM;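 also: cells exposed to compound for 40 hours; nearly all actives have a fitted effect of over 40% in size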
In short: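 Luminescent ATP signal (CellTiter-Glo) served as the viability read-out after 40 hr compound exposure of freshly isolated rat proximal tubule cells at 37 °C. Concentration-dependent ATP loss was fitted with the Hill equation to give AC50.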

[4] = Cell Viability - Mesenchymal (AID 546); details: mesenchymal cells viability, qHTS; series mostly up to 91.7 µM;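 also: cells exposed to compound for 40 hours before reading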
In short: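 AC50 values reflect the drop in intracellular ATP in a human kidney mesenchymal line derived from normal glomeruli. Treatment lasts 40 hr at 37 °C in complete medium, and the signal comes from CellTiter-Glo luminescence.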

[5] = Cellular Toxicity (caspase-3) HepG2 (AID 654); details: HepG2 caspase-3 activation, luminescence; series mostly up to 92.2 µM;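 also: cells exposed to compound for 16 hours before reading; 0% = DMSO alone and 100% = caspase signal from 100 µM tamoxifen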
In short: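 Cells plated 5 hr at 37 °C, compound added, incubated 16 hr at 37 °C. Caspase-Glo 3/7 reagent followed, 20 min at room temperature, then luminescence read. Activation scored as signal increase; AC50 from Hill fit.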

[6] = Cellular Toxicity (caspase-3) HUV-EC-C (AID 656); details: HUV-EC-C cells, caspase-3 activation (apoptosis), vehicle = 0, 100 µM tamoxifen = 100%; series mostly up to 92.2 µM
In short: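 qHTS; HUV-EC-C, 1000 cells/well; 5 hr settle, 16 hr cmpd, 37°C; Caspase-Glo 3/7, 20 min RT; luminescence. Norm: DMSO = 0%, tamoxifen 100 uM = 100%. Hill-fit AC50.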

[7] = Cellular Toxicity (caspase-3) SHSY5Y (AID 657); details: SH-SY5Y caspase-3 activation, DMSO zero, 10 µM staurosporine = 100%; series mostly up to 91.7 µM;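 also: cells exposed to compound for 16 hours at 37 °C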
In short: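 qHTS, SH-SY5Y, 1500 cells/well, 5 h pre-incubation 37 °C; compound 16 h 37 °C; Caspase-Glo 3/7 1 h RT; luminescence. Norm.: DMSO = 0, 10 uM staurosporine = 100%. Hill fit → AC50.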

[8] = Cellular Toxicity (caspase-3) BJ (AID 658); details: BJ fibroblasts, luminescence, normalized: DMSO 0%, staurosporine 100%; series mostly up to 91.7 µM;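 also: cells exposed to compound for 16 hours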
In short: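 Readout: Caspase-Glo 3/7 luminescence increase in BJ cells after 16 hr treatment at 37 °C. Staurosporine and tamoxifen served as positive controls; AC50 values came from Hill modelling of data normalized to DMSO and 10 uM staurosporine.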

[9] = Cellular Toxicity (caspase-3) MRC-5 (AID 659); details: MRC-5 cells, luminescence, normalized: DMSO 0%, 10 µM staurosporine 100%; series mostly up to 91.7 µM
In short: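 Concentration-dependent caspase 3/7 activation is measured in human normal lung fibroblasts (MRC-5) following 16-hour treatment. AC50 values come from standard Hill-equation modeling of luminescence normalized to DMSO and 10 uM staurosporine.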

[10] = Cellular Toxicity (caspase-3) Jurkat (AID 655); details: Jurkat caspase-3 activation, luminescence; caspase-3 activation: at 92.2 µM (top of the series), DMSO = 0%, tamoxifen = 100%;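 also: cells exposed to compound for 16 h at 37 °C before reading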
In short: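 5000 Jurkat cells/well; compound 16 hr, 37 °C; Caspase-Glo 3/7 added, 20 min RT; luminescence read. Norm: DMSO = 0%, tamoxifen 100 uM = 100%. AC50, Hill model.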

C=CCOC(=O)COCCC(C)C
inactive: Potency [1] | Potency [2] | Potency [3] | Potency [4] | Potency [5] | outcome [6] | outcome [7] | outcome [8] | outcome [9]

CCc1ccccc1O
inactive: Potency [1] | Potency [2] | Potency [3] | Potency [4] | Potency [5] | outcome [6] | outcome [7] | outcome [8] | outcome [9]

COc1ccccc1[N+](=O)[O-]
inactive: Potency [1] | Potency [2] | Potency [3] | Potency [4] | Potency [5] | outcome [6] | outcome [7] | outcome [8] | outcome [9]

Nc1cc(Cl)c(N)c(Cl)c1
inactive: Potency [1] | Potency [3] | Potency [4] | Potency [5] | caspase-3 activation [10] 3.71% | outcome [6] | outcome [7] | outcome [8] | outcome [9]

Cc1cccc(C(=O)O)c1
inactive: Potency [1] | Potency [2] | Potency [3] | Potency [4] | Potency [5] | outcome [6] | outcome [7] | outcome [8] | outcome [9]

COc1cccc(N)c1
inactive: Potency [1] | Potency [3] | Potency [4] | Potency [5] | caspase-3 activation [10] 2.35% | outcome [6] | outcome [7] | outcome [8] | outcome [9]

CC#N
inactive: Potency [1] | Potency [3] | Potency [4] | Potency [5] | caspase-3 activation [10] 1.05% | outcome [6] | outcome [7] | outcome [8] | outcome [9]

CNc1ccc([N+](=O)[O-])cc1
inactive: Potency [1] | Potency [3] | Potency [4] | Potency [5] | caspase-3 activation [10] -0.0856% | outcome [6] | outcome [7] | outcome [8] | outcome [9]

CC(C)Cc1nccs1
inactive: Potency [1] | Potency [3] | Potency [4] | Potency [5] | outcome [6] | outcome [7] | outcome [8] | outcome [9]

CCCCC(CC)COC(=O)CCCCC(=O)OCC(CC)CCCC (configuration not stated)
inactive: Potency [2] | Potency [3] | Potency [4] | Potency [5] | outcome [6] | outcome [7] | outcome [8] | outcome [9]

Nc1ccccc1S(=O)(=O)O
inactive: Potency [1] | Potency [3] | Potency [4] | Potency [5] | caspase-3 activation [10] 1.01% | outcome [6] | outcome [7] | outcome [8] | outcome [9]
